An excerpt weighted towards active compounds, which were near 2% of everything screened.
CHRM4 PAM: potentiates acetylcholine response at human M4 receptor. activation, % at 3 µM. 360,000 compounds, 0.4% hits. P08173. CHO-K1 hM4/Gqi5, Fluo-8 calcium fluorescence, ACh EC20; 0% = ACh EC20, 100% = maximal ACh. AID 624126;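 active means activation above its plate's cutoff, the mean activation of sample wells plus 3 SD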
Target sequence (P08173 whole entry, looked up): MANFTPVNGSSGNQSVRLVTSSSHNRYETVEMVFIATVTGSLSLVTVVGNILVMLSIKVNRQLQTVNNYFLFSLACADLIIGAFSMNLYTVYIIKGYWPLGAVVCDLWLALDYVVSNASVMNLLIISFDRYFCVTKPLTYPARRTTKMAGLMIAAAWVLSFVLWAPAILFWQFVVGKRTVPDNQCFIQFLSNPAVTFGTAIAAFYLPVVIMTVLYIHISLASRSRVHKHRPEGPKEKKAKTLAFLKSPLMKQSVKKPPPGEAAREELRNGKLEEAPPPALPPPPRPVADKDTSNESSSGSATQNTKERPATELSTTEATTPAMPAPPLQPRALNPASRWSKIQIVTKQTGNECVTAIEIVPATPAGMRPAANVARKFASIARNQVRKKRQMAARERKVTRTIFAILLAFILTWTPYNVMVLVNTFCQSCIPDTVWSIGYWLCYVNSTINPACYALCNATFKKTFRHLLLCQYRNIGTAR
CHO-K1 Ca antag: counter-screen for M1 antagonists: effect in parental CHO-K1 cells; ATP-induced calcium, Fluo-8 fluorescence; inhibition, % at 3 µM; 360,000 compounds, 0.6% hits; AID 602250;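 active means inhibition above a per-plate cutoff, the plate's mean sample inhibition plus 3 SD, cut at about 24% in these data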
M4 antag: blocks acetylcholine activation of human M4 receptor; 360,000 compounds, 0.73% hits; P08173; inhibition, % at 3 µM; CHO-hM4 cells, ACh EC80, Fluo-8 calcium fluorescence;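 active means inhibition above its plate's cutoff, the mean inhibition of sample wells plus 3 SD, cut at about 27% in these data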
CHRM4 agonist: CHRM4 agonism in calcium assay; CHO-K1 hM4/Gqi5, Fluo-8 calcium fluorescence; vehicle 0%, full acetylcholine response 100%; AID 624127; activation, % at 3 µM; 360,000 compounds, 0.14% hits;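 active means activation above the run mean over all test wells plus 3 SD, cut at about 32% in these data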;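 further: peak over basal fluorescence ratio per well then scaled between controls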
M1 PAM parental: nonselective activator or artifact in parental CHO-K1 calcium assay | activation, % at 3 µM | 360,000 compounds, 0.02% hits | ATP EC20, Fluo-8 calcium fluorescence; 0% at ATP EC20, 100% at ATP max | AID 602247;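 active means activation above the run cutoff, the mean activation of all test compounds plus 3 SD, cut at about 40% in these data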;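 further: peak over basal fluorescence ratio in a 140 s read after ATP addition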
CHO-K1 Ca ag: counter-screen for M1 agonists: effect in parental CHO-K1 cells | AID 602248 | activation, % at 3 µM | 360,000 compounds, 0.48% hits | Fluo-8 calcium fluorescence; scaled to maximal ATP response, vehicle zero; in the data active means activation above about 15%;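 further: untransfected CHO-K1 host cells lacking M1 receptor as counterscreen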
Of the large screens only hits and unclear results are named; the others gave an inactive call.

COc1ccc(NC(C)=O)cc1NC(C)c1nc2sc(C)c(C)c2c(=O)[nH]1 (centres undefined)	CHO-K1 Ca ag 16.7
NC(c1csc(NC(=O)Nc2cccc(Cl)c2)n1)C1CCCCC1 (centres undefined)	M4 antag 39, CHRM4 agonist 38
CS(=O)(=O)NCCOc1ccc(S(=O)(=O)NCCOc2ccccc2)cc1	CHO-K1 Ca antag 31.6
COc1ccc(NC(=O)N/C=C/c2ccccc2)cc1	CHO-K1 Ca ag 16
Cc1ccc(S(=O)(=O)N2C[C@H]3C(=O)C[C@@H]4C(=O)N(c5ccccc5)C(=O)[C@@H]4[C@@H]3C[C@H]2c2cccs2)cc1	none
CN1CCCCC1(C)C(=O)NCc1ccc(F)cc1 (centres undefined)	CHO-K1 Ca antag 25.5
O=C(N/N=C/C=C/c1ccccc1)C1CC1c1ccccc1 (centres undefined)	CHRM4 PAM 17
COc1ccc(Cl)cc1NC(=O)CN(C)C(=O)CCCNC(=O)c1ccc(Cl)cc1	none
Oc1ccccc1Oc1ncc(Br)c(N2CCOCC2)n1	M4 antag 40
NC(=NC(=O)c1ccccc1)N1N=CCC1c1ccccc1 (centres undefined)	none
CN(C)c1ccc(CC(=O)N2CCCC(c3cc(C(=O)Nc4ccc(F)c(Cl)c4)no3)C2)cc1 (centres undefined)	M4 antag 27.7
COc1cc2ccccc2nn1	none
CCCCS(=O)(=O)/C=C\C1C2C=CC(C2)C1S(=O)(=O)CCCC (centres undefined)	none
CCOc1cc(C(=O)Nc2ccccc2F)cc(Br)c1OCC	none
COc1ccc(/C=C/C(=O)c2cc(F)ccc2OC(=O)c2ccccc2)cc1OC	CHO-K1 Ca antag 24
NCC(c1ccc(Cl)cc1Cl)c1c[nH]c2ccccc12 (centres undefined)	CHO-K1 Ca antag 25, CHRM4 agonist 35, CHO-K1 Ca ag 15
O=C(Nc1ccccc1)Nc1ccc(Br)c(Cl)c1	CHO-K1 Ca antag 27
Cc1ccc(CNC(=O)c2cc3c(=O)n(C)c4ccccc4c3n2C)o1	CHO-K1 Ca antag 23.8
CCc1ccc(CN(C)C(=O)C2CCC(=O)N(Cc3ccccn3)C2)cc1 (centres undefined)	none
CCOc1cc(CNCCc2ccc(S(N)(=O)=O)cc2)ccc1OCc1ccc(Cl)cc1	M4 antag 42
N#C/C(=C\c1ccc(N2CCOCC2)o1)C(=O)NCC1CCCO1 (centres undefined)	none
CCCCC(=O)NC(=S)NNC(=O)c1ccc(OC)cc1	CHO-K1 Ca ag 31.3
CC(=O)c1ccc(OCc2cc(C(=O)N3CCCCC3c3cccnc3)no2)cc1 (centres undefined)	CHO-K1 Ca ag 15.8
CC[C@@]12C(=O)N(c3cccc(Cl)c3)C(=O)N1[C@H](c1ccc(Br)cc1)[C@@H]1C(=O)N(C(C)(C)C)C(=O)[C@@H]12	CHRM4 PAM 27.6
N#Cc1cc(Nc2c(N)nc[nH]c2=O)c([N+](=O)[O-])cc1C#N	none
CN(C)S(=O)(=O)c1cccc(-c2nnc(SCC(=O)NCCCCCC(=O)O)n2-c2ccc(F)cc2)c1	CHRM4 PAM 25
COc1ccc(CN2C[C@H]3CON(C)[C@H]3C[C@H]2c2ccc(-c3ccccc3)cc2)cc1	none
CC(CCc1ccccc1)NC(=O)COC(=O)c1ccccc1O (centres undefined)	CHO-K1 Ca ag 15.8
CCc1ccc(NC(=O)CSc2nc(=O)n3cc(C)ccc3n2)cc1	CHO-K1 Ca antag 43.0
Cc1ccc(N(CCC#N)C(=O)CN2C(=O)NC(Cc3ccccc3)C2=O)cc1 (centres undefined)	none
O=C(NC(c1ccc(F)cc1)c1ccc2ccccc2n1)C1CCN(Cc2cccc(C(F)(F)F)c2)CC1 (centres undefined)	none
COc1ccccc1-c1ccc(/C=C2\C=CC(=O)O2)o1	CHO-K1 Ca ag 28
O=C(C(=O)N1CCOCC1)c1cn(CCOc2ccccc2)c2ccccc12	none
CCN(CC)CCNC(=O)C1c2ccccc2Oc2ccccc21	M4 antag 37
COc1ccc(-c2nc3ccccn3c2NC2CCCCC2)cc1SC1CCCCC1	M4 antag 28
Cc1ccc(C(=O)Nc2nc(C(N)Cc3ccc(C(F)(F)F)cc3)cs2)cc1 (centres undefined)	CHRM4 agonist 36.0
Nc1c(-c2ccccc2)c(CSc2nc3ccccc3[nH]2)nn1-c1ccc(C(=O)O)cc1	CHRM4 PAM 24
Cc1ccc(S(=O)(=O)Nc2cc(Cl)ccc2-n2cncn2)cc1	none
CC(C)(C)NC(=O)C1(C)CCC(=O)N1CCCn1ccnc1 (centres undefined)	none
Cc1cccc(-n2ncc3c(=O)[nH]c(SCC(=O)N4CC(=O)Nc5ccccc54)nc32)c1	none
CC(NC(=O)c1ccccc1)C(=O)N/N=C/c1cccc([N+](=O)[O-])c1 (centres undefined)	none
OCCN1CCN(CCCN2c3ccccc3CCc3ccccc32)CC1	none
COc1ccc(/C=C(/C#N)C(=O)NC2CCCCC2)cc1Br	none
O=C(Cn1cccc1C(=O)c1ccccc1)NCc1ccccc1	none
CCCCCCCCCCOC(=O)Cn1c(COc2ccccc2C)[n+](C)c2ccccc21	M4 antag 92
Cc1cccc(OCC(=O)OCC(=O)N2CCN(C(=O)c3ccco3)CC2)c1C	none
CS(=O)(=O)c1ccccc1C(=O)Nc1ccc(-c2nc3ccccc3[nH]2)cc1	none
COc1ccc(NC(=O)CSc2n[nH]c(-c3ccncc3)n2)cc1Cl	none
CCCCNC(=O)c1ccc(N2CCOCC2)c(NS(=O)(=O)c2ccc(OC)cc2)c1	none
CCSc1nc(O)c(Cc2ccccc2)c(=O)[nH]1	CHO-K1 Ca antag 30.6
CCCN1CN(Cc2ccccc2)CC2=C1CC(C)(C)CC2=O	none
N#C/C(=C/c1ccc(N2CCCCC2)o1)c1cccc(F)c1	none
O=C(O)COc1ccc(/C=C2\SC(=Nc3ccccc3)N(c3ccccc3)C2=O)cc1	M4 antag 30.3
O=C(CSc1nnc(CNC(=O)c2cccs2)o1)NC1CCCCC1	CHO-K1 Ca antag 24.6
CC(C(=O)Nc1ccc(N(C)C)cc1)N1C(=O)c2ccccc2S1(=O)=O (centres undefined)	none
CCCCCCn1c2c(c(=N)c3c1CCC3)CCC2	none
CN(C)c1ccc(NC(=O)C[n+]2ccccc2)cc1	none
Oc1ccc(C[C@@H]2CNCCN2CCc2cc(C(F)(F)F)cc(C(F)(F)F)c2)cc1	CHRM4 PAM 25
CCCN(CCC)c1ncnc2nc[nH]c12	CHO-K1 Ca antag 29.3
O=C(c1cccc(N2C(=O)C3C4C=CC(C4)C3C2=O)c1)N1CCN(c2ccccc2)CC1 (centres undefined)	none
